Results: PubChem BioAssay AID1159580 (chemical genetic matrix, 2015)
Hit rate of the full screen: of about 5,500 compounds, about 2,000 (36%) were called active. Inconclusive results (about 18%) are left out. Cut-off read from the data, not from the text of the source: active = normalized growth mostly below about 0.91 (no sharp cut-off); inconclusive = no clear call, values can overlap the other calls; inactive = mostly above about 0.92. Some of the results follow.

Experiment: chemical genetic growth profiling, strain panel (AID 1159580);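 note: tested at 20 µM; growth read once vehicle control cultures reached saturation at 30 °C; 1 = growth at the plate median or of vehicle wells; lower values mean less growth of the strain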
Details: S. cerevisiae deletion strains, growth OD

Measured: normalized growth

CC(=O)NC(C(=O)O)C(C)(C)SN=O (centres undefined)
inactive: locus YAL013W, strain DEP1, hits give low values 1.02 | locus YAL021C, strain ccr4, hits give low values 1.01 | locus YAL026C, strain drs2, hits give low values 0.992 | locus YAL030W, strain snc1, hits give low values 0.991 | locus YBL061C, strain skt5, hits give low values 0.984 | locus YBR009C, strain hhf1, hits give low values 1 | locus YBR021W, strain FUR4, hits give low values 0.977 | locus YBR023C, strain chs3, hits give low values 0.994 | locus YBR171W, strain sec66, hits give low values 0.993 | locus YBR229C, strain ROT2, hits give low values 1.01 | locus YBR231C, strain swc5, hits give low values 0.996 | locus YBR279W, strain paf1, hits give low values 0.986 | locus YCL011C, strain gbp2, hits give low values 0.996 | locus YCL016C, strain dcc1, hits give low values 0.985 | locus YCL029C, strain bik1, hits give low values 0.981 | locus YCL061C, strain MRC1, hits give low values 0.999 | locus YCL069W, strain vba3, hits give low values 0.991 | locus YCR088W, strain abp1, hits give low values 0.983 | locus YDL005C, strain med2, hits give low values 0.977 | locus YDL035C, strain GPR1, hits give low values 1 | locus YDL040C, strain nat1, hits give low values 0.996 | locus YDL074C, strain BRE1, hits give low values 1.06 | locus YDL101C, strain DUN1, hits give low values 1 | locus YDL134C, strain PPH21, hits give low values 1.01 | locus YDL185W, strain tfp1, hits give low values 0.98 | locus YDL192W, strain arf1, hits give low values 0.999 | locus YDR001C, strain nth1, hits give low values 0.984 | locus YDR069C, strain doa4, hits give low values 0.984 | locus YDR101C, strain arx1, hits give low values 1 | locus YDR137W, strain rgp1, hits give low values 1.04 | locus YDR150W, strain NUM1, hits give low values 0.978 | locus YDR159W, strain sac3, hits give low values 0.997 | locus YDR162C, strain NBP2, hits give low values 1.03 | locus YDR195W, strain ref2 0.949 | locus YDR297W, strain sur2, hits give low values 0.98 | locus YDR318W, strain mcm21, hits give low values 1 | locus YDR334W, strain swr1, hits give low values 0.976 | locus YDR335W, strain msn5, hits give low values 0.982 | locus YDR388W, hits give low values 1 | locus YDR392W, strain spt3, hits give low values 0.98 | locus YDR502C, strain sam2, hits give low values 1 | locus YEL003W, strain gim4, hits give low values 0.988 | locus YEL037C, strain rad23, hits give low values 0.984 | locus YEL061C, strain CIN8 (second series), hits give low values 0.989 | locus YEL061C, strain CIN8, hits give low values 1 | locus YER015W, strain faa2, hits give low values 0.996 | locus YER016W, strain bim1, hits give low values 0.991 | locus YER110C, hits give low values 0.984 | locus YER111C, strain swi4, hits give low values 0.981 | locus YER155C, strain BEM2 (second series), hits give low values 0.989 | locus YER155C, strain BEM2, hits give low values 1 | locus YER167W, strain BCK2, hits give low values 0.995 | locus YFR010W, strain ubp6, hits give low values 0.976 | locus YGL078C, strain dbp3, hits give low values 0.99 | locus YGL086W, strain mad1, hits give low values 0.988 | locus YGL167C, strain pmr1, hits give low values 0.99 | locus YGL173C, strain kem1, hits give low values 0.995 | locus YGL227W, strain vid30, hits give low values 0.992 | locus YGL240W, strain doc1, hits give low values 0.989 | locus YGL248W, strain PDE1, hits give low values 1.01 | locus YGL253W, strain hxk2, hits give low values 0.983 | locus YGR078C, strain PAC10, hits give low values 1.02 | locus YGR135W, strain pre9, hits give low values 1 | locus YGR229C, strain SMI1, hits give low values 1.05 | locus YGR252W, strain gcn5, hits give low values 1.01 | locus YHR013C, strain ard1, hits give low values 0.972 | locus YHR027C, strain rpn1, hits give low values 1.01 | locus YHR030C, strain SLT2, hits give low values 1 | locus YHR079C, strain IRE1 (second series), hits give low values 0.999 | locus YHR094C, strain hxt1, hits give low values 0.98 | locus YHR129C, strain ARP1, hits give low values 0.998 | locus YHR142W, strain chs7, hits give low values 0.978 | locus YHR200W, strain rpn10, hits give low values 0.992 | locus YIL066C, strain RNR3, hits give low values 1.01 | locus YIL073C, strain SPO22, hits give low values 0.913 | locus YIL125W, strain kgd1, hits give low values 0.99 | locus YIR030C, strain dcg1, hits give low values 1 | locus YJL092W, strain hpr5, hits give low values 0.983 | locus YJL095W, strain BCK1 (second series), hits give low values 0.989 | locus YJL095W, strain BCK1, hits give low values 1.07 | locus YJL115W, strain asf1, hits give low values 0.986 | locus YJL129C, strain trk1, hits give low values 0.995 | locus YJL134W, strain LCB3, hits give low values 1 | locus YJL154C, strain vps35, hits give low values 0.975 | locus YJL164C, strain tpk1, hits give low values 1 | locus YJL166W, strain qcr8, hits give low values 0.996 | locus YJL168C, strain set2, hits give low values 1.01 | locus YJL187C, strain SWE1 (second series), hits give low values 1 | locus YJL187C, strain SWE1, hits give low values 0.989
